Source: PubChem BioAssay (National Center for Advancing Translational Sciences (NCATS))
S16 F2sN tox: S16 Schwann cell cytotoxicity. S16 Pmp22-F2sN Schwann cells viability, CellTiter-Glo, 24 h. Potency, µM (highest dose often 57.5 µM), usual class: cytotoxic. hit rate 0.48% among 43,000. AID 1508642; further: nearly all actives have a fitted effect of over 65% in size
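Luminescence from CellTiter-Glo, read by CCD camera after a 15 min room-temperature incubation, served as the viability signal. Reporter Schwann cells (S16 Pmp22-F2sN) had been treated with pin-transferred compounds for 24 h at 37C.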
NTMT1 inh: inhibitors of human N-terminal methyltransferase NTMT1; Q9BV86; NTMT1 MTase-Glo SAH luminescence, purified enzyme; Potency, µM (series often up to 114 µM), actives largely listed as inhibitors; hit rate 2.5% among 59,000; further: nearly all actives have a fitted effect of over 65% in size
Target sequence (Q9BV86 whole entry, looked up): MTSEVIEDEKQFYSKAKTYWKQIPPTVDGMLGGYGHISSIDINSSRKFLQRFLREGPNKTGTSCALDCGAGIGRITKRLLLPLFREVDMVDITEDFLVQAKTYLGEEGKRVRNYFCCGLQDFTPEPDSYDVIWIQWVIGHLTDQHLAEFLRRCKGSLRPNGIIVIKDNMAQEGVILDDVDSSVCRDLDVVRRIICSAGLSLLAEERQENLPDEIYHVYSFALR
pS6 MEF inh: mTORC1 pathway inhibition measured by phospho-rpS6; Tsc2-/- p53-/- MEF, phospho-rpS6 immunofluorescence/PI, 24 h; Potency, µM (top dose mostly 38.3 µM), actives largely listed as inhibitors; hit rate 0.78% among 44,000; further: nearly all actives have a fitted effect of over 50% in size
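Read-out: phospho-S6 Alexa-488 intensity over PI intensity per well, scored as % active cells using thresholds from rapamycin (7.5 nM) and DMSO controls. Tsc2-/-, p53-/- MEFs exposed to compound for 24 h; PI cell count recorded as viability.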
GALC G270D act: enhancers of human galactocerebrosidase G270D mutant activity in cells; Potency, µM (highest dose often 57.5 µM), actives largely listed as activators; AID 1159614; hit rate 0.1% among 45,000; 145M-Twi-hGALC-G270D cells (Twitcher mouse brain line with human GALC G270D), HMU-beta-Gal fluorescence, 48 h; P54803; further: nearly all actives have a fitted effect of over 65% in size
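Mutant human GALC (G270D), stably expressed in a Twitcher mouse brain cell line lacking endogenous GALC, is measured in live-treated cells via 6-hexadecanoylamino-4-methylumbelliferyl-β-galactoside hydrolysis (0.1 mM final, pH 5.2) with fluorescent detection.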
OvCa metastasis: blocks SKOV3ip1 adhesion and invasion in omental model; SKOV3ip1-GFP adhesion/invasion on 3D omental model, fluorescence; hit rate 0.1% among 46,000; Potency, µM (series often up to 45.8 µM), hits mostly inhibitors; further: nearly all actives have a fitted effect of over 65% in size
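A 3D layer of primary human omental fibroblasts, mesothelial cells, fibronectin and collagen I, grown 48 hr, received SKOV3ip1-GFP cells in serum-free medium plus compounds at 0.36-46 umol/L. After 2 hr RT and 16 hr 37 C, fixed adherent GFP cells were counted; normalized to DMSO and tomatine.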
PMP22 txn prim: modulators of PMP22 gene transcription in S16 Schwann cells | hit rate 2% among 43,000 | AID 1508649 | S16 Pmp22-F2sN Schwann cells (luciferase reporters placed in the Pmp22 gene), FLuc/NLuc coincidence luminescence, 24 h | Potency, µM (doses to about 57.5 µM), hits mostly inhibitors; active means clear falling dose curves in both reporters; inconclusive means both reporters move, but less clearly or upward; inactive means either reporter flat; the % is the NLuc reporter signal
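Reporter cells (S16 Pmp22-F2sN, 500–1,000 per well) exposed to compounds for 24 h, 37C, 5% CO2; lysis with FLuc read after 10 min, then Stop&Glo and NLuc read after 10 min.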
DYRK1A inh-1: human DYRK1A kinase inhibition by ATP depletion readout; Potency, µM (doses to about 76.9 µM), hits mostly inhibitors; recombinant DYRK1A, Kinase-Glo ATP depletion luminescence; shares compounds with NTMT1 inh; hit rate 80% among 100
CLK4 inh-1: CLK4 kinase inhibition, SAR round 2 | shares compounds with NTMT1 inh | hit rate 90% among 90 | recombinant Clk4, Kinase-Glo ATP luminescence, 4.5 h | Potency, µM (doses to about 76.9 µM), usual class: inhibitors
CLK4 inh-2: CLK4 kinase inhibition, SAR round 2; Reaction Biology kinase assay, 10 uM ATP; shares compounds with NTMT1 inh; hit rate 100% among 65; Potency, µM, hits mostly inhibitors; calls by dose curve
DYRK1A inh-2: inhibitors of human DYRK1A kinase; hit rate 90% among 65; AID 504424; shares compounds with NTMT1 inh; Reaction Biology kinase assay, 10 uM ATP; Potency, µM, actives largely listed as inhibitors;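 active means compounds that showed inhibition of Dyrk1a and received a fitted potency; inactive means compounds that showed no inhibition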
CLK2 inh: blocks human CLK2 kinase in radiometric assay | AID 504427 | shares compounds with NTMT1 inh | hit rate 90% among 65 | Reaction Biology kinase assay, 10 uM ATP | Potency, µM, most hits filed as inhibitors;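 active means compound that inhibits Clk2 kinase in the dose series, with an IC50 potency reported; inactive means no inhibition seen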
CLK3 RBC: inhibitors of human CLK3 kinase; shares compounds with NTMT1 inh; recombinant CLK3 kinase assay, 10 uM ATP; Potency, µM, usual class: inhibitors; hit rate 40% among 65; AID 504428;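 active means compounds that inhibited Clk3 enough in the ten-dose series to give a half-maximal potency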
DYRK1B inh: inhibitors of human Dyrk1b kinase; shares compounds with NTMT1 inh; Recombinant Dyrk1b kinase assay, 10 uM ATP; Potency, µM, usual class: inhibitors; hit rate 80% among 65;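 active means compounds whose dose response shows an inhibitor phenotype against the kinase Dyrk1b; inactive means compounds showing no inhibitor phenotype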
CLK1 RBC: CLK1 kinase inhibition | shares compounds with NTMT1 inh | recombinant Clk1 kinase assay, 10 uM ATP | Potency, µM, actives largely listed as inhibitors | hit rate 90% among 65;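 active means compounds that block the splicing kinase Clk1 enough to give a fitted half-inhibition concentration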
Of the large screens only hits and unclear results are named; the others gave an inactive call (follow-up assays come after a bar, where shown). Sampled rows, rich in hits. Any-hit rate of the full collection: about 3.6%. Unless noted, the call rests on the fitted dose curve; in most records, active means well fitted curve in the direction sought with a large enough effect; inconclusive means small, poorly fitted or top-dose-only effect, or another doubt; inactive means no such curve, though single readings can be large; an effect the other way counts as inactive or inconclusive.

CC(C)(C)CNc1ncnc2ccc(-c3ccc4c(c3)OCO4)cc12	none (no result: S16 F2sN tox, NTMT1 inh, pS6 MEF inh, GALC G270D act, OvCa metastasis, PMP22 txn prim) | DYRK1A inh-1 0.0091µM
c1nc(N2CCC(N3CCCC3)CC2)c2cc(-c3ccc4c(c3)OCO4)ccc2n1	NTMT1 inh inconclusive (no result: S16 F2sN tox, pS6 MEF inh, GALC G270D act, OvCa metastasis, PMP22 txn prim) | DYRK1A inh-1 23µM | CLK4 inh-2 10 | DYRK1A inh-2 inactive | CLK2 inh inactive | CLK3 RBC inactive | DYRK1B inh inactive | CLK1 RBC 15µM
Cc1nc(C)c(-c2ccc3ncnc(NCCc4cnc[nH]4)c3c2)s1	NTMT1 inh inconclusive (no result: S16 F2sN tox, pS6 MEF inh, GALC G270D act, OvCa metastasis, PMP22 txn prim) | DYRK1A inh-1 26µM
CCCNc1ncnc2ccc(-c3ccc4c(c3)OCO4)cc12	none (no result: S16 F2sN tox, NTMT1 inh, pS6 MEF inh, GALC G270D act, OvCa metastasis, PMP22 txn prim) | CLK4 inh-1 0.041µM
COc1ccc(OC)c(S(=O)(=O)NCC(c2cccs2)S(=O)(=O)c2ccc(F)cc2)c1 (stereo not given)	S16 F2sN tox inconclusive, pS6 MEF inh inconclusive, PMP22 txn prim inconclusive
CCN(CCc1cn(C)cn1)c1ncnc2ccc(-c3ccc4c(c3)OCO4)cc12	NTMT1 inh inconclusive (no result: S16 F2sN tox, pS6 MEF inh, GALC G270D act, OvCa metastasis, PMP22 txn prim) | DYRK1A inh-1 2.3µM
Cc1ccc(CN2C(=O)c3ccccc3Sc3ccc(C(=O)NC4CCCC4)cc32)cc1	none
OCc1ccc(-c2ccc3ncnc(NCCc4cnc[nH]4)c3c2)o1	NTMT1 inh inconclusive (no result: S16 F2sN tox, pS6 MEF inh, GALC G270D act, OvCa metastasis, PMP22 txn prim) | DYRK1A inh-1 23µM
COc1ccc(Cn2c(CO)cnc2SCc2ccc(C)cc2)cc1	none
C=C(C)[C@@H]1CC[C@]2(C)CC[C@]3(C)C(CCC4[C@@]5(C)CC[C@H](O)C(C)(C)C5CC[C@]43C)C12 (stereo not given in full)	none (no result: S16 F2sN tox, pS6 MEF inh, GALC G270D act, OvCa metastasis, PMP22 txn prim)
c1nc(NCC2CCOC2)c2cc(-c3ccc4c(c3)OCO4)ccc2n1 (stereo not given)	NTMT1 inh 25µM (no result: S16 F2sN tox, pS6 MEF inh, GALC G270D act, OvCa metastasis, PMP22 txn prim) | DYRK1A inh-1 0.092µM
O=C(O)c1ccc(-c2ccc3ncnc(NCCc4cnc[nH]4)c3c2)o1	none (no result: S16 F2sN tox, pS6 MEF inh, GALC G270D act, OvCa metastasis, PMP22 txn prim) | DYRK1A inh-1 9.2µM
CCCN(Cc1cccs1)c1ncnc2ccc(-c3ccc4c(c3)OCO4)cc12	NTMT1 inh inconclusive (no result: S16 F2sN tox, pS6 MEF inh, GALC G270D act, OvCa metastasis, PMP22 txn prim) | DYRK1A inh-1 0.82µM
CCOC(=O)c1ccc(-c2ccc3ncnc(NCCc4cnc[nH]4)c3c2)o1	NTMT1 inh inconclusive (no result: S16 F2sN tox, pS6 MEF inh, GALC G270D act, OvCa metastasis, PMP22 txn prim) | DYRK1A inh-1 1.6µM
Cc1nc(NC(=O)N2CCC[C@@H]2C(N)=O)sc1-c1csc(C(C)(C)C)n1	none (no result: S16 F2sN tox, pS6 MEF inh, GALC G270D act, PMP22 txn prim)
Cc1nc(CCNc2ncnc3ccc(-c4ccc5c(c4)OCO5)cc23)cs1	none (no result: S16 F2sN tox, pS6 MEF inh, GALC G270D act, OvCa metastasis, PMP22 txn prim) | CLK4 inh-1 0.065µM
CCNC(=O)c1ccc(-c2ccc3ncnc(NCCc4cnc[nH]4)c3c2)o1	none (no result: S16 F2sN tox, pS6 MEF inh, GALC G270D act, OvCa metastasis, PMP22 txn prim) | CLK4 inh-1 1.3µM
